D2 antag: antagonizes the human D2 dopamine receptor; 340,000 tested, 2% active; HEK293 TREx D2 cells, calcium flux, dopamine EC80; inhibition, % at 10 µM; P14416; AID 485344; in the data active = inhibition above about 30%; inactive = below that, where a call was filed
Target sequence (P14416 whole entry, looked up): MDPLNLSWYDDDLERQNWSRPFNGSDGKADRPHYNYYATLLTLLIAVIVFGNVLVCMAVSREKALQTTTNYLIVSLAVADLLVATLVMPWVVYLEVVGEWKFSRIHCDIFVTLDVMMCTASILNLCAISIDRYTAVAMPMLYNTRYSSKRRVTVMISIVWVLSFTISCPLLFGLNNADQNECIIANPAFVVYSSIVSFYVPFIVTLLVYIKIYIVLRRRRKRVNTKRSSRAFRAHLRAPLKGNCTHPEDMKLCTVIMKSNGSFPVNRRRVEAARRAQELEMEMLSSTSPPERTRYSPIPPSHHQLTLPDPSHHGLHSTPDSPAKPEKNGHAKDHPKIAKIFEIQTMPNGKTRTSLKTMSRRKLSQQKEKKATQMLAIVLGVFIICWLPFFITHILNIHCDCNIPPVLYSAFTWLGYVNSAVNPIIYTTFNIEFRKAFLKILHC
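Calcium flux kinetic readout in an inducible HEK293 TREx D2 line plated overnight at 30 C. After 180 s compound exposure, an EC80 dopamine challenge follows with another 180 s kinetic read to detect antagonism.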
D2 PAM-1: D2 dopamine receptor (human) potentiation; P14416; HEK293 T-REx D2, calcium flux, EC20 dopamine potentiation; potentiation, % at 10 µM; 340,000 tested, 0.34% active;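 active = potentiation over 3 SD above the plate norm, cut at about 30% in these data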
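Tetracycline-induced Hek293 Trex D2 cells, force-coupled to calcium, loaded with no-wash calcium dye. Compound added with 180 s kinetic read for agonism, then EC20 dopamine and a further 180 s read for potentiation.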
D2 ag-1: activates the human D2 dopamine receptor; HEK293 T-REx D2 cells, calcium flux agonist mode; P14416; 340,000 tested, 0.53% active; activation, % at 2 µM;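 active = activation over 3 SD above normal in the single-dose calcium agonist read, cut at about 30% in these data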
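Agonism is scored from calcium flux in a force-coupled, inducible HEK293 cell line expressing D2, read kinetically for 180 s after compound addition against dopamine controls.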
D2 ag-2: activates the human D2 dopamine receptor; activation, % (no concentration beside the values); P14416; DiscoveRx PathHunter D2 beta-arrestin, luminescence, 90 min; 100% = 57 uM dopamine signal; AID 624465; 360,000 tested, 0.084% active; in the data active = activation above about 40%; inconclusive = between about 15% and that limit
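Agonist mode: compounds alone added to overnight-plated D2 PathHunter cells for 90 min at 37 C, with 57 uM final dopamine (EC100) defining full response. Beta-arrestin recruitment detected by chemiluminescent reagent, read after 1 h at ambient temperature.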
D2 PAM-2: human D2 receptor positive allosteric modulation; DiscoveRx D2 beta-arrestin cells, luminescence, 90 min; 100% = 57 uM dopamine signal; potentiation, % (concentration not given with the values); AID 624464; 360,000 tested, 0.23% active; P14416; in the data active = potentiation above about 50%; inconclusive = mostly about 30% to 49%
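PathHunter D2 cells, attached overnight at 37 deg C, received compound in DMSO plus dopamine at EC20 (50 nM final) for 90 min at 37 deg C. Beta-arrestin recruitment was read as luminescence after 1 h with detection reagent at ambient temperature.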
Of the large screens only hits and unclear results are named; the others gave an inactive call; ! = not active in a repeat. Hits are enriched below; roughly 2.4% of the tested compounds scored in any of these assays.

Cc1cc(NC(=O)c2cccc(Oc3ccccc3)c2)n[nH]1	D2 PAM-1 73.8
Cc1nn(CCCC(=O)NCc2cccc(Cl)c2)c(=O)c2c1sc1ccccc12	none (no result: D2 antag, D2 ag-2, D2 PAM-2)
CCCc1cc(=O)n2nc(N3CCC(C(=O)Nc4c(F)c(F)c(F)c(F)c4F)CC3)sc2n1	D2 antag 37.5
CN(CCOCCOc1ccc(Cl)cc1Br)Cc1ccccc1	D2 antag 40
Cc1nn(S(=O)(=O)c2cccc([N+](=O)[O-])c2)c(C)c1S(=O)(=O)N1CCOCC1	none
COc1ccc(S(=O)(=O)N2CCC(C(=O)NCc3ccc(C)cc3)CC2)cc1	D2 antag 34
Cc1cc(C)n(C(=O)CNc2ccccc2Cl)n1	D2 antag 32
CCOC(=O)c1cccc(NC(=O)NC(C)c2c(-n3cccc3)sc3c2CCN(C)C3)c1 (centres undefined)	none (no result: D2 antag, D2 ag-2, D2 PAM-2)
O=C(c1ccco1)N1CCN(C(=O)c2ccco2)CC1	none (no result: D2 antag, D2 PAM-1, D2 ag-1)
COc1ccc(C2C(C(=O)Nc3ccccc3)=C(C)Nc3nc(-c4ccccc4Cl)nn32)cc1OC (centres undefined)	none (no result: D2 antag, D2 ag-2, D2 PAM-2)
COc1ccc(CCNC(=O)[C@@H](NC(N)=O)C(C)C)cc1	D2 antag 50
CCOc1ccc(-c2cc3c(=O)n(Cc4nc(-c5ccc(OC)cc5OC)oc4C)ccn3n2)cc1Cl	none (no result: D2 antag, D2 ag-2, D2 PAM-2)
COc1ccc(-c2nc(-c3ccncc3)no2)c(OC)c1	D2 antag 58
Cc1cccc(N2CCN(C(=O)CNC(=O)c3ccccc3)CC2)c1C	D2 antag 33.1
O=C(c1ccc([N+](=O)[O-])cc1)N1CCC(n2nnc3cc(F)ccc32)CC1	D2 PAM-1 33
COc1ccc(NC(=O)CN2C(=O)COc3ccc(S(=O)(=O)N4CCCCC4)cc32)cc1Cl	none (no result: D2 antag, D2 ag-2, D2 PAM-2)
COc1cccc(C(=O)N(Cc2nc(-c3ccc(Cl)cc3)no2)C(C)C)c1OC	none (no result: D2 antag, D2 ag-1, D2 ag-2, D2 PAM-2)
O=C(CC(c1cccs1)N1Cc2ccccc2C1=O)Nc1ccc(F)c(Cl)c1 (centres undefined)	none (no result: D2 antag, D2 ag-2, D2 PAM-2)
CC1(NC(=O)c2cccc(S(=O)(=O)N3CCCc4ccccc43)c2)CCS(=O)(=O)C1 (centres undefined)	none
COc1ccccc1/C=C/C(=O)Nc1ccc2c(c1)OCCO2	D2 antag 34
Cc1cc2nnc(SCC(=O)N3CCCCC3)n2c(N)n1	none
CN1c2ccccc2C(C)(C)[C@]12C=Cc1cc(O)ccc1O2	none
COc1cccc(/C=C/C(=O)OCC(=O)Nc2ccc(Cl)c(S(=O)(=O)N(C)C)c2)c1	none
COc1ccc2ccccc2c1/C=N/NC(=O)c1ccc([N+](=O)[O-])cc1	D2 antag 71
CC(=O)Nc1ccc(S(=O)(=O)NC2(C(F)(F)F)NC(=O)N(C3CCCC3)C2=O)cc1 (centres undefined)	D2 PAM-1 32.9
Cc1cc(C)nc(SCc2cn3ccccc3n2)n1	D2 antag 38.3
CCN1CCN(c2oc(-c3ccccc3)nc2S(=O)(=O)c2ccc(C)cc2)CC1	D2 antag 47
Cc1cc(NC(=O)CCC(=O)N(Cc2ccco2)C2(C(=O)NC3CCCC3)CCC(C)CC2)no1 (centres undefined)	none
Cc1ccc(S(=O)(=O)Nc2ccc(O)c3cccnc23)cc1	D2 PAM-1 31, D2 PAM-2 inconclusive
Cc1cc(C)cc(OCCCOc2cccc3cccnc23)c1	D2 antag 33
Cc1cc2c(cc1NC(=O)c1ccccc1C)n(C)c(=O)c(=O)n2C	none (no result: D2 antag, D2 ag-2, D2 PAM-2)
CSc1cccc(CN2CCN(CCC(C)C)C(CCO)C2)c1 (centres undefined)	D2 antag 59
CCOC(=O)N1CCN(C(=O)CSc2nnc(COc3ccccc3)o2)CC1	none
O=C(NNc1nc2cc3c(cc2s1)OCO3)c1cccc(F)c1	D2 antag 40
CCOc1ncccc1C(=O)Nc1nnc(C)s1	none
Cc1ccccc1OCC(=O)OCC(=O)Nc1ccc(Cl)cn1	D2 antag 31
Cc1c(-c2ccc(Cl)cc2)c(=O)oc2c(CN3CCN(CCO)CC3)c(O)ccc12	none (no result: D2 antag, D2 ag-2, D2 PAM-2)
Clc1ccc(OCCCCN2CCc3ccccc3C2)cc1	D2 antag 91.0
Cc1cccc(N2CCN(C(=O)c3c4c(nc5ccccc35)C(=O)N(C3CCCCC3)C4)CC2)c1C	none (no result: D2 antag, D2 ag-2, D2 PAM-2)
O=C(Cn1c(=O)n(-c2ccc(Cl)cc2)c(=O)c2c3c(sc21)CCCCC3)Nc1cccc(Cl)c1	none (no result: D2 antag, D2 ag-2, D2 PAM-2)
CC(=O)Nc1ccc(N/C(N)=N/c2nc(C)cc(C)n2)cc1	none
COc1cccc(-c2ccc3c(N)c(C(=O)NCc4ccc(Cl)cc4)sc3n2)c1	none (no result: D2 antag, D2 ag-2, D2 PAM-2)
CCCCn1c(SCC(=O)c2ccc(OCC)cc2)nc2cc(S(N)(=O)=O)ccc21	D2 antag 45
O=C(Cc1c(F)cccc1Cl)Nc1cccc(S(=O)(=O)NC2=NCCCCC2)c1	D2 antag 31
Cc1cc(C)n2nc(C(=O)Nc3c(C)nn(Cc4ccc(F)cc4)c3C)cc2n1	D2 antag 51
COc1ccc(N(CC(=O)Nc2ccc3c(c2)OCO3)S(=O)(=O)c2ccc(C)cc2)cc1OC	D2 antag 54
Cc1nc(NC(=O)c2cc(-n3cnnc3)ccc2Cl)ccc1Br	D2 antag 30
COc1ccccc1N1CCN(C(=O)C2CCN(C(=O)c3ccccc3Cl)CC2)CC1	none
C1CNCCNCCCNCCNC1	D2 antag 46.3 (no result: D2 ag-2, D2 PAM-2)
CCCCN(CC)CCCNC(=O)C1CCN(c2nc3ccc(CC)cc3s2)CC1	none (no result: D2 antag, D2 ag-2, D2 PAM-2)
CCc1ccc(NC(=O)CCC(=O)Nc2nnc(C(C)C)s2)cc1	D2 antag 43
CS(=O)(=O)N(CCc1ccccc1)CC(=O)N1CCN(Cc2ccc3c(c2)OCO3)CC1	D2 antag 44
N/C(COc1ncn(-c2ccccc2)n1)=N\S(=O)(=O)c1ccc(Cl)cc1Cl	D2 PAM-1 32
Cc1ccc(NC(=O)N2CCCC2C(=O)NCC2CCCCC2)cc1 (centres undefined)	D2 antag 35.3
CC(=O)c1ccccc1OCCCOc1cccc2cccnc12	D2 PAM-2 76.7 (no result: D2 antag, D2 PAM-1, D2 ag-1)
CC(C)CCn1c(=O)c2sccc2n2c(CCCC(=O)NC(C)c3ccccc3)nnc12 (centres undefined)	none (no result: D2 antag, D2 ag-2, D2 PAM-2)
COc1cccc(CNC(=O)Cc2c(C)c3c(cc(C)c4c(C)coc43)oc2=O)c1	none (no result: D2 antag, D2 ag-1, D2 ag-2, D2 PAM-2)
O=C(Nc1ccc2c(c1)C(=O)NC2=O)c1ccc(S(=O)(=O)N2CCCC2)cc1	D2 antag 30.8
COc1cccc(C(=O)NCC(c2ccc(N(C)C)cc2)N2CCc3ccccc32)c1OC (centres undefined)	none (no result: D2 antag, D2 ag-2, D2 PAM-2)
CCCN1C(=O)/C(=C/c2ccc(N3CCCC3)c(C)c2)NC1=S	none (no result: D2 antag, D2 PAM-1, D2 ag-1)
COc1ccc(CNC(=O)Cc2ccc(NC(=O)N3CCSc4ncccc43)cc2)cc1OC	none (no result: D2 antag, D2 ag-2, D2 PAM-2)
COc1ccccc1CCNS(=O)(=O)c1c(C)n(C)c(=O)n(C)c1=O	D2 PAM-1 32
C=CCN(CC=C)S(=O)(=O)c1ccc(F)cc1	D2 antag 31
COc1ccccc1NC(=S)NNC(=O)c1nn(C)c(C)c1Cl	D2 antag 82
Cc1ccc(NC(=O)CCNS(=O)(=O)c2cccc3nonc23)cc1	D2 antag 30.5
